Compound activity as filed in PubChem.
NS1 function inh: influenza NS1 inhibition; Potency, µM (highest dose often 46.1 µM), without a hit: at the top dose activity, positive = more growth; 270,000 compounds, 0.4% hits; AID 2326; calls by dose curve; also: actives are rising curves; nearly all actives have a fitted effect of over 50% in size
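A cell-based growth assay was used: compounds that relieve NS1-induced slow growth of budding yeast raise OD600. Assay medium was yeast nitrogen base with ammonium sulphate and -URA supplement, pH 6.0, with 2% galactose.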
Pf growth 48h: inhibits P. falciparum growth in the first generation, 48 h; Potency, µM (titrated, usually from 28.7 µM), inactives show at the top dose activity change, negative = inhibition, most hits filed as inhibitors; 310,000 compounds, 5.9% hits; P. falciparum luciferase growth in erythrocytes, 48 h; AID 504832; also: % is scaled to controls: 0 for no effect and ±100 for the full control effect
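Here the parasites carry a stable luciferase gene and grow inside erythrocytes in Albumax-based RPMI medium with compound for one erythrocytic cycle. Activity is scored as loss of luminescent signal.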
RE007 growth inh: less growth of the S. pombe RE007 Vpr strain; Potency, µM (top dose mostly 92.2 µM), for the others: at the highest dose activity change, negative = less growth, most hits filed as inhibitors; S. pombe RE007 Vpr strain, BacTiter-Glo ATP luminescence, 24 h; AID 651644; 360,000 compounds, 0.21% hits; active = well fitted falling curve with a large enough effect; inconclusive = small, poorly fitted or top-dose-only effect; inactive = no such curve, though single readings can be large or run the other way; also: % is scaled to controls: 0 for no effect and ±100 for the full control effect; nearly all actives have a fitted effect of over 50% in size
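Fission yeast strain RE007, carrying one chromosomally integrated HIV-1 vpr copy, was seeded at OD 0.01 in PMG+AL medium with 23 nL pinned compound. After 24 h at 30 °C and 99% humidity, viability was read by BacTiter-Glo luminescence.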
SARS PLP yeast: blocks SARS-CoV papain-like protease in a yeast assay. Potency, µM (top dose mostly 32.9 µM), for the others: top-dose activity, positive = growth rescue, actives largely listed as activators. S. cerevisiae expressing SARS-CoV PLpro, growth rescue. 330,000 compounds, 0.19% hits; calls by dose curve; also: 0% is about no effect; nearly all actives have a fitted effect of over 55% in size
Pf growth 96h: P. falciparum growth inhibition at 96 hour, primary screen for plastid delayed-death inhibitors. 320,000 compounds, 6.9% hits. AID 504834. Potency, µM (highest dose often 28.7 µM), without a hit: top-dose activity change, negative = inhibition, most hits filed as inhibitors. P. falciparum luciferase reporter growth, 96 h; also: % is scaled to controls: 0 for no effect and ±100 for the full control effect
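Plates of compound plus infected erythrocytes (2% hematocrit, 0.05% parasitemia final) incubate 96 hours, 37 C, 5% CO2. Detection reagent added; reduced luminescence from the parasites' luciferase reporter flags inhibition.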
An asterisk follows results filed as active; ? = inconclusive; . = not tested or not shown; [ ] = another dose, or the depositor's remark. This is a sample that favours compounds with a hit; in the whole collection about 9.5% have one here. Unless noted, calls follow the shape of the dose curve; as a rule, active = well fitted inhibition curve with a large enough effect; inconclusive = small, poorly fitted or top-dose-only effect, or another doubt; inactive = no such curve, though single readings can be large or run the other way. Potency is read from the fitted curve at half-maximal effect.

SMILES	NS1 function inh	Pf growth 48h	RE007 growth inh	SARS PLP yeast	Pf growth 96h
CC(NCC#Cc1ccccc1)C(O)c1ccccc1 (configuration not stated)	.	?	-1.6%	-1.6%	?
Cc1cc(=O)oc2c(C(=O)/C=C\c3cccs3)c(O)ccc12	-23.1%	-9.2%	9.7%	-61.1%	13.1µM*
Clc1ccc(Cl)c(SCCCN2CCNCC2)c1	-2.8%	.	.	.	.
Cc1ccc(CNC(=O)c2ccc(N3CCC4(CC3)CC(c3cccc(Br)c3)=NO4)c([N+](=O)[O-])c2)cc1	.	?	-3.1%	-0.1%	?
COc1ccc(N2C(=O)CC(Sc3n[nH]c(-c4ccccc4)n3)C2=O)cc1 (configuration not stated)	-66.1%	-21.6%	17.8µM*	-4.4%	?
Cc1ccc([N+](=O)[O-])cc1NC(=S)NC(=O)c1ccco1	-5.9%	21.9%	.	24.2%	13.0%
CCCCCCn1c(=O)[nH]c2nc3cc(N)c(C)cc3nc2c1=O	?	-11.6%	9.4%	-9.8%	?
CCCn1c(N)c(C(=O)CSc2nnc(-c3ccoc3C)n2C)c(=O)n(C)c1=O	.	?	0.7%	10.7%	?
COCCN(C(=S)Nc1ccc(C)cc1)C(C)c1cccnc1 (configuration not stated)	.	?	7.6%	-0.1%	-14.9%
Cn1cccc1Cc1nnc(SCC(=O)N2CCN(c3ccccc3)CC2)n1-c1ccc(F)cc1	3.5%	?	1.0%	0.0%	1.47µM*
CCCN1CCN(C(=O)c2ccc(F)c(S(=O)(=O)N3CCOCC3)c2)CC1	.	-19.2%	2.8%	5.3%	6.2%
O=[N+]([O-])c1ccc(COc2ccc(-c3[nH]ncc3-c3ccccc3)c(O)c2)cc1	5.2%	13.1µM*	23.8%	14.2%	6.57µM*
O=C(CSc1nc2cc(Cl)ccc2s1)c1ccco1	-48.1%	39.5%	-24.9%	-5.8%	10.4µM*
C[C@H]1CC2[C@@H]3CCC4=CC(=O)C=C[C@]4(C)[C@@]3(F)[C@@H](O)C[C@]2(C)[C@@]1(O)C(=O)CO (some centres not stated)	-4.1%	.	.	.	.
COc1ccc(NC(=S)Nc2cccnc2)c(OC)c1	.	13.5%	-6.6%	-0.5%	14.7µM*
Cc1noc(/C=C/c2ccco2)c1S(=O)(=O)N1CCC(C(=O)NCc2ccco2)CC1	-12.4%	13.1µM*	8.9%	2.2%	.
O=C(CN(C(=O)CCC(=O)Nc1ccccn1)C1CCCC1)NCc1ccc(F)cc1	-4.7%	0.4%	-4.7%	-0.6%	60.9%
O=C(CCc1ccccc1)NC(=S)Nc1cc(C(F)(F)F)ccc1N1CCOCC1	10.9%	?	16.6%	-1.2%	8.28µM*
Cc1ccc(CNC(=O)CNC(=S)N(Cc2ccccc2)Cc2cccnc2)cc1	.	-15.4%	-21.9%	3.1%	?
COc1ccc(-n2c(N)c(C(=O)NCc3ccco3)c3nc4ccccc4nc32)cc1OC	17.7%	13.1µM*	0.7%	25.3%	?
COc1ccccc1/C=C/C(=O)Nc1ccc2c(c1)OCCO2	-49.5%	326.7%	-1.9%	-60.1%	13.1µM*
CC(CCc1ccccc1)NC(=O)C(Cc1ccccc1)NC(N)=O (configuration not stated)	6.9%	10.0%	2.2%	-0.3%	29.1%
Cc1ccc(NC(=O)c2nc[nH]c2C(=O)NCCCCCNC(=O)OC(C)(C)C)cc1	.	3.29µM*	4.9%	-9.4%	?
CCCCCC(=O)Nc1ccc(N2CCOCC2)c(S(=O)(=O)Nc2ccc(OC)cc2)c1	.	14.7µM*	3.5%	.	?
CC1Cc2ccccc2N1S(=O)(=O)c1ccc2c(c1)n(C)c(=O)c(=O)n2C (configuration not stated)	2.3%	9.28µM*	-7.0%	1.8%	?
SMILES	NS1 function inh	Pf growth 48h	RE007 growth inh	SARS PLP yeast	Pf growth 96h
Clc1ccc(CSC(Cn2ccnc2)c2ccc(Cl)cc2Cl)cc1 (configuration not stated)	-44.5%	2.08µM*	-19.2%[18.4 µM]	-59.8%	2.94µM*
N#Cc1ccc(CN2CCN(C(=O)c3ccc(S(=O)(=O)N4CCCCCC4)cc3)CC2)cc1	.	13.1µM*	-1.5%	17.1%	?
COc1cc2c(cc1/C=C/[N+](=O)[O-])OCO2	.	?	14.1µM*	-23.5%	-12.0%
S=C(NN=C1C2CC3CC(C2)CC1C3)Nc1ccccc1	-9.3%	.	-8.0%	13.0%	10.4µM*
Nc1ccn([C@@H]2O[C@H](C(=O)N3CCCN(Cc4cccs4)CC3)[C@@H](O)[C@H]2O)c(=O)n1	.	.	6.1%	.	.
COc1cc(OC)cc(C(=O)NNC(=O)C2CCC2)c1	.	.	4.7%	.	.
O=C(NCc1ccccn1)c1ccc(Cl)c(S(=O)(=O)Nc2ccccc2C(=O)NCc2ccccn2)c1	-5.4%	11.7µM*	18.5%	-3.9%	9.28µM*
COC(=O)C1=C(c2cccc(C#N)c2)C[C@@H]2CC[C@H]1N2C(=O)NCCOc1ccccc1	.	?	-3.3%	-0.4%	-0.8%
O=C1C(Cl)=C(Nc2ccccc2)C(=O)c2ccccc21	1.0%	22.8%	6.1%	-18.0%	8.0%
NC(=O)c1nnsc1-c1ccco1	.	.	-9.6%	.	.
COc1ccccc1C(CNC(=O)C1CCN(C(=O)Nc2ccccc2)CC1)N1CCCC1 (configuration not stated)	.	?	-7.6%	2.7%	?
Cc1c(CN2CCC(CO)(Cc3cccc(C(F)(F)F)c3)CC2)c2ccccc2n1C	2.2%	3.7µM*	7.9%	-2.0%	?
Nc1ccccc1C(=O)NC12CC3CC(CC(C3)C1)C2	5.8%	3.6%	-17.0%	1.4%	?
CCC(=O)Nc1ccc(NC(=O)c2cccc(OC)c2)nc1	-0.7%	391.9%	-5.2%	-8.5%	-7.8%
Cc1cc(C)c(NC(=O)CNC(=O)COC(=O)CN2C(=O)NC3(CCCC3)C2=O)c(C)c1	.	-1.6%	20.0%	4.2%	61.8%
COc1ccc(N(CCCN2C(=O)c3cccc4cccc(c34)C2=O)C(=O)c2ccncc2)cc1	.	2.33µM*	166.9%	0.8%	1.47µM*
C=C1C(n2cnc3c(=O)[nH]c(N)nc32)C[C@H](O)[C@H]1CO (some centres not stated)	.	?	.	.	6.01µM*
CCn1c(SCC(N)=O)nc2sc3c(c2c1=O)CCN(C)C3	10.8%	1.31µM*	-13.8%	-0.3%	?
Clc1ccc(-n2nnnc2-c2cnc3ccc(Cl)cc3c2-c2ccccc2)cc1	-21.7%	13.1µM*	0.0%	1.4%	11.7µM*
COc1cc(OC)cc(C(=O)Nc2ccc(C(=O)Nc3ccccc3OC)cc2)c1	.	.	-8.6%	0.5%	.
O=C(N/N=C/c1ccc2c(c1)OCO2)/C(=C/c1ccc2c(c1)OCO2)NC(=O)c1ccccc1	11.7%	-0.7%	-21.1%	10.4%	0.2%
CN1CCN(c2ccc([N+](=O)[O-])c(-n3nc(-c4ccccc4)c4ccccc4c3=O)c2)CC1	13.3%	?	-2.2%	1.9%	8.28µM*
